From PubChem BioAssay
S1P3 antag – antagonists of human S1P3 receptor; CHO S1P3 NFAT-BLA reporter, FRET fluorescence, antagonist mode; inhibition, % at 4.98 µM; 170,000 compounds, 0.27% hits; Q99500;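 active = inhibition above the plate cutoff, the mean inhibition of test wells on that plate plus 3 SD, cut at about 28% in these data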;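 note: cells challenged with S1P at its EC80 of 0.8 µM; blue over green emission ratio from cleaved BLA substrate after 4 h stimulation; 0% = S1P-stimulated wells and 100% = unstimulated DMSO-only wells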
Target sequence (Q99500 whole entry, looked up): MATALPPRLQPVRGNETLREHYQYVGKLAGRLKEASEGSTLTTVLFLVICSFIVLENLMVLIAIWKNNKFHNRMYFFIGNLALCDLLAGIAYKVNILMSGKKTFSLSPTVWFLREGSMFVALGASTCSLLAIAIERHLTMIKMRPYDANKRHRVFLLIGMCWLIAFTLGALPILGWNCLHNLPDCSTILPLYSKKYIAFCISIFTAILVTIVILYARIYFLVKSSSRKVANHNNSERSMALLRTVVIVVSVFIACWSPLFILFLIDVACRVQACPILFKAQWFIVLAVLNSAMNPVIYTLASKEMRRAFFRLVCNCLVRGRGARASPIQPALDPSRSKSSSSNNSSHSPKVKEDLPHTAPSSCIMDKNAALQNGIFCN
S1P4 agonist – agonists of human S1P4 receptor | S1P4-expressing cell line, agonist reporter assay | 220,000 compounds, 0.35% hits | O95977 | AID 1509 | activation, % at 4.98 µM; in the data active = activation above about 11%;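 note: 0% = DMSO vehicle and 100% = reference agonist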
S1P4 antagonist – human S1P4 receptor antagonism; S1P4-expressing cells, antagonist mode, reporter read-out; inhibition, % at 4.98 µM; 220,000 compounds, 0.26% hits; AID 1510; in the data active = inhibition above about 29%;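 note: 0% = wells stimulated with agonist and 100% = vehicle wells without agonist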
ROMK mod – modulates human ROMK potassium channel activity; AID 1918; B-score at 10 µM; P48048; 130,000 compounds, 2% hits; Tet-inducible ROMK, thallium flux fluorescence; actives lie on both sides;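 active = signal ratio slope over the read window, or its plate-corrected B-score, at least 3 SD from the plate mean, either direction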;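 note: B-score of the F/F0 ratio slope over 7 to 12 s after thallium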
RAM network inh – yeast RAM network inhibition. inhibition, % at 50 µM. 190,000 compounds, 1.8% hits. S. cerevisiae dse1pr::URA3 reporter, 5-FOA growth OD615, 2 d; analog-sensitive cbk1-as2 kinase mutant strain;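 active = inhibition above a set limit, 3 SD over mean compound inhibition, cut at about 8.4% in these data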;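 note: 0% = DMSO-only wells with no growth and 100% = 10 µM 1-NA-PP1 full growth; inhibition rescues growth on 5-FOA so higher OD means more RAM inhibition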
Cl transport mod – modulators of human KCC2 chloride dependent transport. Q9H2X9. KCC2 cells, thallium flux FluoZin-2 fluorescence. B-score of Tl+ flux slope (higher = more flux/activation; lower = inhibition) at 10 µM. 190,000 compounds, 2.2% hits. AID 1456;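 active = thallium flux slope and its plate-corrected score both differing from the plate sample mean at a set confidence after two filtering rounds, in either direction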;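 note: slope of fluorescence scaled to starting intensity during 10 to 20 s after thallium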
S1P4 agonist cf – human S1P4 agonism, confirmation; shares compounds with S1P4 agonist; S1P4 agonist cell-based reporter assay; activation, % at 4.98 µM; 740 compounds, 7% hits; AID 1523; in the data active = activation above about 12%;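 note: 0% = vehicle and 100% = full reference agonist response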
S1P1 agonist – human S1P1 agonism as S1P4 agonist counter-screen; 740 compounds, 4% hits; S1P1 agonist cell-based assay, activation; activation, % at 4.98 µM; AID 1563; shares compounds with S1P4 agonist; in the data active = activation above about 21%;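 note: 0% = vehicle wells and 100% = reference agonist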
Numbers without * were called inactive; i = inactive; x = no result shown. Only some compounds are listed: those with a hit (about 5.1% of all), similar ones and a draw of the others.

SMILES	S1P3 antag	S1P4 agonist	S1P4 antagonist	ROMK mod	RAM network inh	Cl transport mod	S1P4 agonist cf	S1P1 agonist
C=CCn1c(=N)c(C(=O)NCCCOC)cc2c(=O)n3cc(C)ccc3nc21	-4	12*	-7	x	0	0.034	0	0
COc1cc(NC(=O)COC(=O)c2cnccn2)c(C)cc1[N+](=O)[O-]	-1	0	-5	x	x	0.5	x	x
Cn1cccc1C(=O)NC(=O)COC(=O)CNC(=O)CNC(=O)c1ccc(Cl)cc1Cl	-24	22*	-4	0.91	0	1.3	-2	8
CC1CN(CC(O)COC(c2ccccc2)c2ccccc2)CC(C)O1 (stereo not given)	-15	57*	-9	-1.4	1	0.13	-1	5
Cc1nn(Cc2nnc(SCC(=O)Nc3cccc(C(F)(F)F)c3)n2C)c(C)c1[N+](=O)[O-]	-6	56*	13	0.24	x	-1.8	-2	-5
COc1ccc(C(=O)C(CN2CCCC2)c2ccccc2)cc1 (stereo not given)	x	-2	3	-1.2	2	x	x	x
CCCN(CCC)S(=O)(=O)c1ccc(C(=O)Nc2nc3c(s2)CCc2ccccc2-3)cc1	6	29*	-14	x	4	-0.12	-1	-7
O=C1N=C(N2CCc3ccccc3C2)S/C1=C\c1cccc(O)c1	1	4	-10	x	8	-2.5	x	x
O=C(Cn1c(=O)n(-c2ccc(F)cc2)c(=O)c2sccc21)c1ccccc1	-13	0	-5	-0.7	1	-1.4	x	x
COc1cc(NC(=O)c2ccccc2Cl)ccc1NC(=O)c1cccs1	10	1	-16	-0.099	4	-0.085	x	x
Cc1cc(C)n(S(=O)(=O)c2ccc(C)c(C)c2C)n1	-13	0	-21	x	0	x	x	x
CCN(CC)C(=O)Cn1c(=O)n(CCCCCC(=O)Nc2ccccc2)c(=O)c2sccc21	8	12*	-7	x	1	0.11	-2	-2
O=C(COc1ccc2ccccc2c1)NNC(=O)Cc1ccccc1	4	13*	-2	x	4	-0.78	-2	-1
C=CCNC(=O)c1ccccc1NC(=O)c1ccc(Cl)c(S(=O)(=O)Nc2ccccc2)c1	x	2	-5	x	4	x	x	x
COc1cc(C(=O)NCC(=O)N/N=C/c2ccc(OC(=O)c3ccco3)cc2)cc(OC)c1OC	6	21*	10	-0.28	2	-1.2	-2	-11
O=C(NCc1ccco1)c1cc2ccc(O)cc2oc1=O	-36	112*	-127	x	2	x	51*	84*
COc1cc(C2CC(=O)c3cnc(NC(=O)COc4ccccc4)nc3C2)cc(OC)c1OC (stereo not given)	-36	0	-2	0.9	4	-0.21	x	x
O=[N+]([O-])c1ccc2c(c1)CNc1ccccc1O2	1	33*	-2	-1.7	1	-1.1	-2	3
CCOC(=O)CSc1ccc(-c2nc3ccccc3[nH]2)cn1	x	19*	-3	x	1	-0.42	-1	-5
O=C(/C=C/c1cccc([N+](=O)[O-])c1)N1CCN(c2ccccc2F)CC1	-22	1	-5	0.31	3	-0.84	x	x
CCOc1ccc(N2C(=O)CC(Sc3ncccn3)C2=O)cc1 (stereo not given)	17	3	-8	x	4	0.0091	x	x
CCN(CC)c1ccc(-c2n[nH]c(=S)n2-c2ccccc2)cc1	1	12*	-17	-1.5	0	1.5	-1	0
C(=N\Nc1nc(N2CCCC2)nc(N2CCCC2)n1)/c1ccncc1	-29	0	-4	0.56	2	0.21	x	x
COc1cccc(N=C2SC(C(=O)Nc3ccccc3F)CC(=O)N2C)c1 (stereo not given)	-2	0	-14	0.83	5	x	x	x
Cn1cccc1CC(=O)N/N=C/c1ccc(Cl)c([N+](=O)[O-])c1	1	-2	6	-1.3	x	-0.11	x	x
SMILES	S1P3 antag	S1P4 agonist	S1P4 antagonist	ROMK mod	RAM network inh	Cl transport mod	S1P4 agonist cf	S1P1 agonist
O=C(O)c1cccc(-c2ccc(/C=N/Nc3ccc([N+](=O)[O-])cc3)o2)c1	14	-1	20	x	x	i	x	x
N#Cc1ccc(/C=C\c2nccc3c2[nH]c2ccccc23)cc1	13	13*	15	0.15	0	0.53	8	10
CN(Cc1cn(-c2ccccc2)nc1-c1ccc2c(c1)OCO2)Cc1nccn1C	-9	-1	11	0.017	0	-0.5	x	x
Cc1ccc(C(C(=O)NCc2ccco2)N(C(=O)CNC(=O)c2cccs2)c2c(C)cccc2C)cc1 (stereo not given)	-1	81*	-1	-0.11	3	0.91	-2	-2
Nn1c(SCC(=O)Nc2cccc(F)c2)nnc1C1CCCCC1	1	18*	-4	-0.18	0	0.22	-1	7
CN1C(=O)OC2(C)CCc3ccccc3C12C (stereo not given)	22	22*	-16	-0.1	1	0.067	-1	-2
COc1cc(C2C(C#N)=C(N)Oc3cc(O)ccc32)cc2c1OCO2 (stereo not given)	-27	1	-6	0.9	2	-0.28	x	x
Cn1cccc1C(=O)C(=O)Nc1cccc(Cl)c1Cl	x	20*	1	x	6	1.2	-1	1
COc1ccccc1CNC(=O)CSc1ccc(-c2ccncc2)nn1	-5	29*	-2	-0.18	1	0.018	-1	5
N#CCC(CNc1ncc(C(F)(F)F)cc1Cl)OC(=O)c1cccc(C(F)(F)F)c1 (stereo not given)	x	16*	1	x	3	x	-2	5
Cc1ccc(SCc2ccc(C(=O)Nc3ccccc3Br)cc2)cc1	-8	0	5	x	5	-0.48	x	x
O=C(Cn1cnc2ccccc21)N/N=C/c1ccccc1[N+](=O)[O-]	-6	1	-9	x	0	0.98	x	x
O=C(COC(=O)CCc1nc2ccccc2s1)NC(=O)NCc1ccco1	-4	17*	1	-0.28	2	0.75	-1	-3
CC(C)OCCCn1c(=NC(=O)c2cccs2)c(C#N)cc2c(=O)n3ccccc3nc21	-21	19*	7	x	x	-0.35	4	8
CCN(CC)C(=N)N1c2ccccc2CCC1C (stereo not given)	-5	1	13	-0.51	-1	-0.93	x	x
COc1ccccc1/C=C(/CC(=O)NCc1ccc(F)cc1)c1nc2ccccc2s1	1	63*	12	0.81	2	-0.0099	-1	-5
N#Cc1ccc(CSc2nnc(-c3cccnc3)o2)cc1	-16	65*	-15	-0.39	1	0.55	-3	-5
CCCn1c(SCC(=O)Nc2cc(S(=O)(=O)N(C)C)ccc2OC)n[nH]c1=O	-10	1	-19	0.092	0	-2.3	x	x
